The sample as a whole holds a higher share of hits than the screen did.
CHX counter: counter-screen for Shiga toxin inhibitors: cycloheximide protein synthesis inhibition | max response, % | actives 12% (n = 300,000) | cell reporter, cycloheximide protein synthesis inhibition counterscreen; in the data active = max response mostly above about 13%, no sharp cut-off; inactive = mostly below about 14%; also: read at 38.3 µM for the half of the compounds with a filed dose; 0% is about no effect
Lassa entry inh: Lassa virus entry inhibition | Lassa virus pseudotype entry inhibition, cell reporter | Potency, µM (titrated, usually from 37.9 µM), inactives show top-dose activity change, negative = inhibition, usual class: inhibitors | actives 1.2% (n = 300,000) | AID 540256; calls by dose curve; tested in HEK293 cells; also: potency is read from the fitted curve at half-maximal effect; % is scaled to controls: 0 for no effect and ±100 for the full control effect; nearly all actives have a fitted effect of over 50% in size
MARV entry inh: inhibitors of Marburg virus binding or cell entry; Marburg virus pseudotyped entry inhibition, cell reporter; Potency, µM (series often up to 37.8 µM), inactives show top-dose activity change, negative = inhibition, usual class: inhibitors; actives 1.8% (n = 300,000); AID 540276; calls by dose curve; tested in HEK293 cells; also: potency is read from the fitted curve at half-maximal effect; % is scaled to controls: 0 for no effect and ±100 for the full control effect
VACV mCherry inh: inhibitors of vaccinia virus infection (mCherry reporter signal). Vaccinia virus mCherry reporter infection, fluorescence. Potency, µM (doses to about 36.5 µM), for inactives: top-dose activity change, negative = inhibition, hits mostly inhibitors. actives 0.63% (n = 310,000); calls by dose curve; tested in A549 cells; also: potency is read from the fitted curve at half-maximal effect; % is scaled to controls: 0 for no effect and ±100 for the full control effect; nearly all actives have a fitted effect of over 35% in size
VACV Venus inh: vaccinia inhibition (Venus reporter); Vaccinia virus Venus reporter expression, fluorescence; Potency, µM (highest dose often 36.5 µM), for the others: top-dose activity change, negative = inhibition, hits mostly inhibitors; actives 0.46% (n = 330,000); AID 720580; calls by dose curve; tested in A549 cells; also: potency is read from the fitted curve at half-maximal effect; % is scaled to controls: 0 for no effect and ±100 for the full control effect; nearly all actives have a fitted effect of over 30% in size
Shiga toxin inh: blocks Shiga toxin action in Vero cells. Vero cells, Shiga toxin protein synthesis inhibition reporter. actives 9.2% (n = 290,000). AID 2315. inhibition, % at 38.7 µM; in the data active = inhibition mostly above about 28%, no sharp cut-off; inactive = mostly below about 43%; also: 0% is about no effect
* = called active by the depositor; i = inactive; ? = inconclusive; . = no result shown; ! = a repeat was not active; [ ] = dose if it differs, or a comment.

SMILES	CHX counter	Lassa entry inh	MARV entry inh	VACV mCherry inh	VACV Venus inh	Shiga toxin inh
CCOC(Cn1c(-c2ccc(OC)cc2)nc2ccccc21)OCC	16	0%	?	-18%	-13%	9
COc1ccc2c(c1)OC/C(=C/c1cccs1)C2=O	44*	5%	-1%	-10%	-7%	73*
COCCNC(=O)c1ccc(CSc2nc3ccccc3s2)cc1	43*	30%[46.1 µM]	?	i	-14%	73*
CN(C)CCCN1C(=O)c2cccc3cccc(c23)C1=O	10	-18%	?	-12%	-19%	21
COCC(=O)Nc1c(C(=O)Nc2cccc(OC)c2)oc2ccccc12	48*	-69%	?	-9%	-15%	58*
O=c1[nH]c2cc([N+](=O)[O-])ccc2c2ccccc12	.	0%	-17%	-13%	-2%	.
O=C(COc1ccc(Br)cc1CNC1CCCCC1)NCCc1ccccc1	-4	?	11µM*	?	-20%	19
COc1ccc(CC(=O)O/N=C(\N)c2ccccn2)cc1	64*	15%[46.1 µM]	?	i	14%	75*
COc1ccc(-n2nc(C(=O)NCC(=O)N3CCC4(CC3)OCCO4)c3ccccc3c2=O)cc1Cl	23*	?	-13%	i	-4%	54*
COc1cc(C(c2c(C)[nH][nH]c2=O)c2c(C)[nH][nH]c2=O)ccc1OC(=O)c1ccccc1F	.	-16%[46.1 µM]	0%[46.1 µM]	-8%	9%	.
NS(=O)(=O)c1ccc(C(=O)Nc2ccc(-c3nc4cccnc4s3)cc2)cc1	48*	.	.	.	.	70*
Nc1nc2ncccc2cc1C(=O)NC1CCCCC1	.	.	.	-1%	6%	.
Cc1cccc(NC(=O)CSCC(=O)Nc2ccccc2N2CCCCC2)c1	.	?	11µM*	?	-4%	.
COc1ccccc1CC1C(=O)C2CCN1CC2 (stereo unspecified)	-4	8%	?	.	-25%	0
Cc1ccn2cc(-c3ccc(S(=O)(=O)N4CCOCC4)cc3)nc2c1	48*	.	6%	.	.	47
N/C(Cc1ccc([N+](=O)[O-])cc1)=N\OC(=O)c1ccccc1Br	-2	?	?	-24%	-14%	18
CCN(CC)c1ccc2cc(-c3nc(-c4ccccc4F)no3)c(=O)oc2c1	.	24%[46.1 µM]	.	-9%	-1%	.
CCn1c(-c2ccccc2F)nc2cc(NC(C)=O)cc(C(=O)N3CCC[C@H]3C(=O)OC)c21	.	.	.	i	0%	.
Cc1cc(C)cc(-n2ncc3c2CCCC3NC(=O)CN2CCCC2=O)c1 (stereo unspecified)	11	.	.	.	.	16
COc1cc(-c2nc3ccccn3c2/N=C/c2cccc(OC)c2O)ccc1O	23*	6%	25%[46.1 µM]	?	-11%	54
CC1CN(S(=O)(=O)c2cccc(C(=O)OCc3cc(=O)oc4cc(O)ccc34)c2)CC(C)O1 (stereo unspecified)	-1	?	?	.	.	3
O=C(c1ccco1)n1nc(-c2ccco2)nc1SCc1ccccc1	19*	18%	?	.	.	43
O=C(NCc1cccnc1)c1nn(-c2ccc(Cl)cc2)nc1CO	.	-15%[46.1 µM]	?	-3%	-11%	.
Cc1ccnc2nc(C(=O)NC3=NCCS3)nn12	3	0%	7%	.	-15%	12
CCc1ccc(NC(=O)C(=O)NCC(c2cccnc2)N2CCOCC2)cc1 (stereo unspecified)	.	?	.	2%	-6%	.
SMILES	CHX counter	Lassa entry inh	MARV entry inh	VACV mCherry inh	VACV Venus inh	Shiga toxin inh
COC(=O)CCCNc1ncccc1[N+](=O)[O-]	2	-5%	-16%[46.1 µM]	-1%	-3%	36
Cc1cccc(NC(=O)c2cccc(NC(=O)Cc3cccs3)c2)c1	27*	?	?	-11%	-6%	92*
COc1cc(-c2cc(C)c3cccc(OC)c3n2)cc2c1OCCN(C(=O)CC1NC(=O)c3ccccc31)C2 (stereo unspecified)	.	.	.	i	0%	.
CCOc1cnc(-c2ccc(OC)cc2)o1	15*	-17%	?	.	10%	55*
COc1ccc(C(=O)O/N=C(\N)c2ccccc2)cc1OC	44*	?	?	-13%	-14%	91*
Cc1ccc(NC(=O)N2CCC(NC(=O)c3cccc(F)c3)CC2)cc1	1	15%	13%[46.1 µM]	-19%	-11%	10
COc1ccc(C(=O)N2CC(=O)Nc3ccc(F)cc3C2c2ccc(F)cc2)c(OC)c1 (stereo unspecified)	.	-29%[46.1 µM]	-7%[46.1 µM]	-3%	-12%	.
COC(=O)c1cc(NC(=O)Nc2ccccc2)ccc1Cl	41*	4%	?	i	-12%	92*
COc1cccc(C2=N/C(=C\N(C)C)C(=O)O2)c1	34*	3%	?	-17%	-5%	94
CC(Cc1ccccc1)NC(=O)c1cc2ccccc2o1 (stereo unspecified)	59*	1%[46.1 µM]	?	-10%	-3%	141*
COc1cccc(-c2cc(C(=O)NCC3CCCO3)c3cc(C)cc(C)c3n2)c1 (stereo unspecified)	12*	?	-15%	-8%	-21%	15
O=C(CNC(=O)C1CCCCC1)Nc1ccc(Cl)cc1	23*	-2%	11%	i	-19%	30*
Nc1c(C(=O)c2cccs2)oc2ccccc12	26*	15%	?	.	.	99*
CC(C)=CCC/C(C)=C/CO/N=C1\C[C@@H](O)[C@@H](O)[C@@H]2[C@@H]3C(=O)N(c4cccc(Oc5ccccc5)c4)C(=O)[C@@H]3CC[C@@H]12	.	.	26%[14.2 µM]	.	.	.
O=C(CN1C(=O)C2C3CCC(C3)C2C1=O)NCc1ccco1 (stereo unspecified)	11	-6%	23%[46.1 µM]	i	-5%	43*
CCCCCCCCCCCCCCCC[n+]1ccccc1	.	?	?	13µM*!	14µM*!	.
CC(C)(CN1CCCC1)NC(=O)C1CCC(=O)N(CCCN2CCOCC2)C1 (stereo unspecified)	-2	.	.	.	.	-18
O=[N+]([O-])c1ccc(O)c(C2=NNC(c3ccccc3F)C2)c1 (stereo unspecified)	40*	?	?	?	11µM*	84*
Cc1ccc(Nc2nc(N)nc(CN3CCN(C)CC3)n2)cc1	32*	?	-2%	.	.	81
COc1ccc(C(=O)NCCc2c[nH]c3ccccc23)cc1	45*	?	?	i	-5%	77*
CC(=O)c1ccc(N=C2C(=O)Nc3ccccc32)cc1	2	-27%[46.1 µM]	7%[46.1 µM]	-19%	-1%	6
O=[N+]([O-])/C=C/c1cn(Cc2ccccc2)c2ccccc12	-10	-30%	?	.	-18%	-17
Cc1cc(-c2ccc(C(C)C)c(S(=O)(=O)NCc3ccco3)c2)on1	30*	.	.	.	.	34*
O=C(COc1ccc2c(-c3ccccc3)cc(=O)oc2c1)NCCCN1CCOCC1	12*	.	.	.	.	23
O=C(NCC1CCCO1)c1cccc(Oc2ccc([N+](=O)[O-])cc2)c1 (stereo unspecified)	24*	-25%	-15%	-11%	-22%	50*
Cc1nn(C)cc1C(=O)NNC(=S)Nc1ccccc1	17*	?	?	20%	15%	21

Assay outcomes deposited in PubChem by National Center for Advancing Translational Sciences (NCATS).
